Screen size: about 310,000 compounds; about 3,900 (1.3%) were called active.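 Rule for the calls: active = compounds whose thallium flux B-score, printed positive for inhibition, exceeds three library SD while starting fluorescence stays within three; inactive = the rest.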 For the sample, actives were picked, then their nearest neighbours and some compounds at random.

Sequence of Potassium voltage-gated channel subfamily KQT member 1 (Homo sapiens) (P51787 whole entry, looked up): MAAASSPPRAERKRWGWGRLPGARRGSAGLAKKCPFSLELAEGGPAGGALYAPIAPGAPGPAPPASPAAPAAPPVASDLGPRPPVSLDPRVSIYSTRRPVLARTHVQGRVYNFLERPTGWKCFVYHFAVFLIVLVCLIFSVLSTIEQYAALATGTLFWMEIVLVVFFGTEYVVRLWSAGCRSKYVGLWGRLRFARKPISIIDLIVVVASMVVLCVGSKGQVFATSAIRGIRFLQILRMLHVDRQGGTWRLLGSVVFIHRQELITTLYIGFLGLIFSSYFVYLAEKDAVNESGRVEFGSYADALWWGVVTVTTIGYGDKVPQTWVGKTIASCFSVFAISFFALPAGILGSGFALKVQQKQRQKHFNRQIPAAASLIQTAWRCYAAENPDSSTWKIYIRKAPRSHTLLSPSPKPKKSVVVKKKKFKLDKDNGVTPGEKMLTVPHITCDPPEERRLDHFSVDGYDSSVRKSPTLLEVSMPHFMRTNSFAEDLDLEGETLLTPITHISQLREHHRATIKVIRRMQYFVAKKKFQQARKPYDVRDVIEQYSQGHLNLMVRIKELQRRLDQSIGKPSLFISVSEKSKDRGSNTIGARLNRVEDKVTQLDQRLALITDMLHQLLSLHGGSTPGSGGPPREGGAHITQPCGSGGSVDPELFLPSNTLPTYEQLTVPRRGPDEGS

This test has as its target Potassium voltage-gated channel subfamily KQT member 1 (Homo sapiens) (UniProt P51787). The test is described as follows: KCNQ1 potassium current blockers – cell-based, thallium flux, high-throughput, primary screen (AID 2642).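 Note: channel opened by potassium depolarization with thallium stimulus after 20 min compound exposure.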 The following applies: CHO-K1 KCNQ1, FluxOR thallium flux fluorescence, at 10 µM; stronger effect = higher value.
For the compound `O=C(NCC(c1ccco1)N1CCc2ccccc21)c1cccc(F)c1` (stereo not drawn), the B-score entry was “inactive”.

For the compound `COC(=O)c1cc(NC(=O)c2cc(C(C)(C)C)nn2Cc2cccc(C)c2)ccc1N1CCOCC1`, the B-score was 6 (active).

Take `COCCNC(=O)CN(Cc1ccco1)C(=O)CCC(=O)Nc1nccs1`: the B-score entry was “inactive”.

`CC1(C(=O)NCCc2c[nH]c3ccccc23)C=CC2(CCCCC2)N1C(=O)c1ccccc1` (stereo not drawn): the B-score entry is “inactive”.

As to `O=C(c1cc2sccc2n1Cc1ccc(F)cc1)N1CCc2ccccc21`, the B-score result is “inactive”.

Take `COc1ccc(NC(=O)c2sc3nc(C)nc(N4CCN(c5ccccn5)CC4)c3c2C)c(OC)c1`: the B-score result was “inactive”.

Turning to `CCOc1ccc2nc(NC(=O)c3cc([N+](=O)[O-])ccc3N3CCOCC3)sc2c1`, the B-score entry was “inactive”.

For the compound `COc1ccc(C)cc1NC(=O)NCCCCc1ccccc1`, the B-score entry was “inactive”.

As for `O=C(c1c(F)cccc1Cl)N1CCN(c2ccccn2)CC1`, the B-score entry is “inactive”.

On to `CCN1/C(=C\c2ccc3ccccc3[n+]2CC)Sc2cc(C)ccc21`, for which the B-score is 15 (active).

On to `Cc1ccc2nc(-c3ccncc3)cc(C(=O)Nc3ccc(OC(F)F)cc3)c2c1`, for which the B-score result was “inactive”.

Regarding `COc1cc(OC)c(OC)cc1/C=N/Nc1ncnc2c1[nH]c1ccc(C)cc12`, the B-score entry is “inactive”.

For `CCOc1ccc(CN2CCN(Cc3c[nH]c4ccccc34)CC2)cc1`, the B-score is 12 (active).

In the case of `Cc1noc(C)c1CSCC(=O)N(CCC(C)C)c1c(N)n(Cc2ccccc2)c(=O)[nH]c1=O`, the B-score entry is “inactive”.

In the case of `CCCNC(=O)c1ccc(N2CCC3(CC2)CC(c2ccc(Cl)cc2)=NO3)c([N+](=O)[O-])c1`, the B-score result is “inactive”.

On to `CSCCC(NS(=O)(=O)/C=C/c1ccccc1)C(=O)N1CCC(C)CC1` (stereo not drawn), for which the B-score result was “inactive”.

Consider `O=C(CNS(=O)(=O)c1ccccc1)NCC(=O)OCc1ccccc1F`, for which the B-score entry was “inactive”.

As for `O=S(=O)(c1cccc2nonc12)N1CCN(c2cccc(Cl)c2)CC1`, the B-score result was “inactive”.

For `CCN(CC)S(=O)(=O)c1ccc(OC(C)C)c(N)c1`, the B-score entry was “inactive”.

In the case of `CCOc1ccc(CN2CCN(CCCc3ccccc3)C(CCO)C2)cc1` (stereo not drawn), the B-score result is “inactive”.

As for `CSc1nsc(NC(=O)Nc2ccccc2)n1`, the B-score result was “inactive”.

For the compound `COc1ccc(Nc2ncnc3sc(-c4ccccc4)cc23)c(OC)c1`, the B-score is 7 (active).

For the compound `COc1ccc(C2CC(c3cccs3)=NN2c2ccc(F)cc2)cc1OC` (stereo not drawn), the B-score entry is “inactive”.

Take `CC(=O)c1ccc(-c2ccc(Cn3c(C)nc4cc(N)c(C)nc43)cc2)cc1`: the B-score result was “inactive”.

Take `CC(C)c1ccc(NC(=O)NC2CCCCC2)cc1`: the B-score entry is “inactive”.

For the compound `CC(=N\NC(=O)c1cc(Br)ccc1O)/C(=N/O)C(=O)Nc1ccccc1`, the B-score was 9 (active).

Regarding `O=C(Nc1nnc(S(=O)(=O)N2CCCCCC2)s1)c1cccc(Br)c1`, the B-score was 7 (active).

Regarding `CCC(=C/c1sc2ccc3ccccc3c2[n+]1C)/C=C1\Sc2ccc3ccccc3c2N1C`, the B-score is 19 (active).

Consider `Cc1c(Br)c([N+](=O)[O-])nn1C(C)C(=O)Nc1nccs1` (stereo not drawn), for which the B-score entry is “inactive”.

With `CCn1ccnc1CN(C)C(=O)c1cc(COc2ccc(-n3cncn3)cc2)on1`, the B-score result is “inactive”.

Turning to `CCOC(=O)c1sc(NC(=O)CSc2nc(C)cc(C(F)(F)F)n2)c(C#N)c1C`, the B-score result was “inactive”.

Take `CC(OC(=O)CN1C(=O)COc2ccccc21)C(=O)NCc1ccc(F)cc1` (stereo not drawn): the B-score result is “inactive”.

`Cc1cc(C)n2nc(C(=O)OC(C)C(=O)c3cc(C)c(C)cc3C)nc2n1` (stereo not drawn): the B-score result was “inactive”.

As to `COC(=O)c1cc(NC(=O)c2ccco2)ccc1N1CCOCC1`, the B-score result is “inactive”.

`N#Cc1c(NC(=O)CCCN2C(=O)c3ccccc3C2=O)oc(-c2ccccc2)c1-c1ccccc1`: the B-score is 6 (active).

Take `Cc1cccc(N2CCN(C(c3ccccc3)c3nnnn3CC3CCCO3)CC2)c1C` (stereo not drawn): the B-score is 6 (active).

In the case of `CCCCN1C(=O)c2ccc(C(=O)Nc3ccc(S(=O)(=O)N(C)C)cc3)cc2C1=O`, the B-score result was “inactive”.

Consider `N#Cc1ccc(C(=O)Nc2nc(-c3cccs3)c(C(=O)C(F)(F)F)s2)cc1`, for which the B-score result is “inactive”.

For the compound `COc1ccc(NC(=O)CN2C(=O)COc3ccc(S(=O)(=O)N4CCOCC4)cc32)c(OC)c1`, the B-score entry was “inactive”.

`O=C(CN1C(=O)NC2(CCCCC2)C1=O)NCCc1c[nH]c2ccccc12`: the B-score result is “inactive”.

`COc1ccc(OC)c(CCNC(=O)CCn2ccc3cc(S(=O)(=O)N4CCCC4)ccc32)c1`: the B-score entry was “inactive”.

Take `COc1ccc(CNC(=O)c2c[nH]c3c(OC)cc(OC)cc3c2=O)cc1`: the B-score entry was “inactive”.

With `CCc1noc(C)c1C(=O)Oc1ccc(N(C)S(=O)(=O)c2ccc(C)c(C)c2)cc1`, the B-score is 9 (active).

Take `CCC/C=C(\CCC)C(NC(=O)Cc1ccccc1)c1ccc(C(=O)OC)cc1` (stereo not drawn): the B-score result is “inactive”.

For `CC1Cc2ccccc2N1C(=O)c1cc2sccc2n1Cc1ccccc1` (stereo not drawn), the B-score was 6 (active).

With `CCCCOc1ccc(C(=O)NCC(=O)OCC(=O)N2CCN(S(=O)(=O)c3ccc(C)cc3C)CC2)cc1`, the B-score entry is “inactive”.

With `CCOC(=O)c1ccc(NC(=O)c2cccnc2)cc1`, the B-score entry is “inactive”.

Turning to `Oc1ccccc1C1=NN(c2ccccc2)C(c2ccccc2)C1` (stereo not drawn), the B-score was 7 (active).

Turning to `CC(NCC(=O)Nc1cc(Cl)cc(Cl)c1)c1ccccc1` (stereo not drawn), the B-score result is “inactive”.

Turning to `CC(Oc1ccc(F)cc1)C(=O)Nc1cc(S(=O)(=O)N2CCOCC2)ccc1N1CCN(C)CC1` (stereo not drawn), the B-score entry was “inactive”.

As to `CCCCCCCCCCCCN1C(=O)CSC1c1cccnc1` (stereo not drawn), the B-score was 9 (active).

With `COc1ccccc1N1CCN(C(=O)c2cc3c(-c4ccc(Cl)cc4)nn(C)c3s2)CC1`, the B-score result is “inactive”.

Turning to `COc1ccccc1NC(=O)c1ccc(N2CC3CC(C2)c2cccc(=O)n2C3)c(NC(=O)c2cccnc2)c1` (stereo not drawn), the B-score result was “inactive”.

As to `CCc1ccc(NC(=O)COC(=O)c2cccs2)cc1`, the B-score result was “inactive”.

As for `COc1ccc(-c2ccc(Nc3ccc(S(=O)(=O)N4CCCC4)cc3)nn2)cc1OC`, the B-score entry is “inactive”.

`Cn1nc(-c2ccc(Cl)cc2)c2cc(C(=O)NCc3ccco3)sc21`: the B-score is 6 (active).

On to `Cc1ccc(NC2=C(Cl)C(=O)OC2OC(=O)c2ccccc2C)cc1` (stereo not drawn), for which the B-score entry is “inactive”.

As for `Cc1nn(CC(=O)NCC2CCCO2)c(=O)c2cc3ccccc3n12` (stereo not drawn), the B-score entry is “inactive”.

Regarding `CCCCCCCCn1c2c(c(=N)c3c1CCC3)CCCC2`, the B-score was 10 (active).

`O=C(NNC(=O)c1csc(-c2cccnc2)n1)Nc1ccc(Cl)cc1`: the B-score result was “inactive”.

Turning to `COCc1c(C(=O)OCc2c(C)noc2C)oc2ccccc12`, the B-score entry was “inactive”.

For the compound `NC(=O)c1ccc(NC(=O)COC(=O)C(Cc2ccccc2)NC(=O)c2ccccc2)cc1` (stereo not drawn), the B-score is 6 (active).

Turning to `Cc1cccc(NC(=O)C2CCCN(C(=O)Nc3ccc(F)cc3)C2)c1C` (stereo not drawn), the B-score result was “inactive”.

Turning to `CC(=O)Nc1ccc(N2CCOCC2)c(C(=O)Nc2cccc(C)c2)c1`, the B-score entry is “inactive”.

`Cc1cccc(C(=O)Nc2nnc(S(=O)(=O)N3CCCCCC3)s2)c1`: the B-score result was “inactive”.

Consider `CC(=O)N/N=C(\C)c1ccc(Br)cc1Br`, for which the B-score result was “inactive”.

Consider `O=C(Nc1ccc(Cl)c(Cl)c1)N1CC=C(c2ccccc2)CC1`, for which the B-score was 11 (active).

`COc1ccc(N2CCN(C(=O)/C(C#N)=C/c3ccccc3)CC2)cc1`: the B-score result is “inactive”.

As for `Fc1ccc(N2N=C(c3cccs3)CC2c2ccco2)c(F)c1` (stereo not drawn), the B-score was 6 (active).

For the compound `Cc1nc([N+](=O)[O-])nn1C12CC3CC(CC(Br)(C3)C1)C2`, the B-score entry is “inactive”.

For the compound `O=C(NCCCN1CCOCC1)c1ccc2c(c1)N(Cc1cccc(F)c1)C(=O)c1ccccc1S2`, the B-score result was “inactive”.

Turning to `COc1ccc(Cl)cc1NC(=O)NCC1CCN(Cc2ccccc2F)CC1`, the B-score result was “inactive”.

As to `Cc1ccc(C(=O)NCC(=O)NCc2cc(=O)n(C)c(=O)n2C)cc1`, the B-score entry is “inactive”.

With `Cc1ccc(NC(=O)CC(=O)Nc2ccc(C)cc2)cc1`, the B-score entry is “inactive”.

For the compound `CCOC(=O)c1ccc(NC(=O)CCn2c(=O)oc3ccccc32)cc1`, the B-score entry is “inactive”.

For the compound `COc1cnn(-c2ccc([N+](=O)[O-])cc2)c(=O)c1Cl`, the B-score entry is “inactive”.

For the compound `C=CCC1(CC=C)CCCN1C(=O)CC1C(=O)NCCN1Cc1ccccc1OC` (stereo not drawn), the B-score result is “inactive”.

Take `COc1cc(N2C(=O)c3ccccc3C2=O)c(Cl)cc1C(=O)OCC(=O)N1CCOCC1`: the B-score result is “inactive”.

As for `CC(=O)N1c2ccc(S(=O)(=O)N3CCCC(C(=O)NCc4ccc(Cl)cc4)C3)cc2CC1C` (stereo not drawn), the B-score result is “inactive”.

Turning to `CCCN(CCC)c1nc2c(C)cccn2c(=O)c1/C=C1/SC(=S)N(Cc2ccco2)C1=O`, the B-score was 14 (active).

In the case of `O=C(COC(=O)c1ccc(S(=O)(=O)N2CCc3ccccc3C2)cc1)NC(=O)NCc1ccco1`, the B-score entry is “inactive”.

`Cc1ccc(NC(=S)NC(NC(=O)Cc2cccc3ccccc23)C(Cl)(Cl)Cl)cc1` (stereo not drawn): the B-score entry was “inactive”.

`COc1ccc(/C=C(/NC(=O)c2ccc(C)cc2)c2nc3ccccc3[nH]2)cc1OC`: the B-score entry is “inactive”.

For `O=C(Nc1ccccc1N1CCN(C(=O)c2ccccc2)CC1)c1ccco1`, the B-score result was “inactive”.

As to `COC(=O)c1cc(NC(=O)c2cccnc2)ccc1N1CCOCC1`, the B-score result was “inactive”.

Take `CC1CCC2(CC1)NC(=O)N(CC(=O)c1ccc3c(c1)OCO3)C2=O` (stereo not drawn): the B-score result was “inactive”.

On to `COc1ccc(NC(=O)NNC(=O)COc2cc(C)c(Cl)c(C)c2)c(OC)c1`, for which the B-score result was “inactive”.

For the compound `Cc1nc(C(=O)N2CCCC(C(=O)c3ccc(Cl)cc3)C2)cs1` (stereo not drawn), the B-score entry was “inactive”.

On to `O=C(CN1C(=O)NC2(CCCC2)C1=O)OCCOc1ccc(F)cc1`, for which the B-score entry is “inactive”.

With `CN(C)S(=O)(=O)c1cccc(NC(=O)COC(=O)C2(c3ccccc3F)CCCC2)c1`, the B-score result was “inactive”.

In the case of `N#Cc1c(-c2ccccc2)nc(SCc2ccc([N+](=O)[O-])cc2)[nH]c1=O`, the B-score entry was “inactive”.

As for `C/C(N)=C(/C#N)C(=O)COC(=O)c1cc(-c2ccc(C)cc2)nc2ccccc12`, the B-score entry is “inactive”.

On to `Cc1cc(-c2ccc(C)c(S(=O)(=O)Nc3ccc(S(N)(=O)=O)cc3)c2)on1`, for which the B-score entry is “inactive”.

In the case of `CC(C)(C)Oc1ncc(Br)c(OC(C)(C)C)n1`, the B-score entry is “inactive”.

As to `O=C(Nc1ccccc1N1CCCC1)c1ccc2ccccc2c1`, the B-score entry was “inactive”.

In the case of `CCOC(=O)C1(CCOc2ccccc2)CCN(Cc2ccc(C#CCCO)cc2)CC1`, the B-score result is “inactive”.

`COc1cc(S(=O)(=O)N2CCOCC2)ccc1NC(=O)COc1ccc(N(C)S(=O)(=O)c2ccc(C)cc2)cc1`: the B-score is 13 (active).

On to `CC(=O)Nc1c2c(nn1-c1cccc(C)c1)CSC2`, for which the B-score entry is “inactive”.

Regarding `COc1cc(CC(=O)Nc2nc(-c3ccc(F)c(F)c3)cs2)cc(OC)c1OC`, the B-score entry is “inactive”.

Regarding `CN(C(=O)c1ccccc1)c1nccnc1C#N`, the B-score entry was “inactive”.

As to `N#Cc1c(-c2ccccc2)nc(SCc2cccc(C(F)(F)F)c2)[nH]c1=O`, the B-score was 8 (active).

Take `COc1ccc(-c2nc3ccccc3c(=O)n2CCc2ccc(O)cc2)cc1`: the B-score result is “inactive”.

As for `Cc1cc(C)nc(S/C=C/C(=O)c2ccccc2)n1`, the B-score entry was “inactive”.
